KLF5 inh – KLF5 expression inhibitors, primary screen, DLD-1 cells, luminescence; DLD-1 KLF5 promoter-luciferase reporter; inhibition, % at 5 µM; 290,000 tested, 0.23% active; AID 1700, 2009;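 active means inhibition above a per-plate limit of that plate's mean compound inhibition plus 3 SD, cut at about 60% in these data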;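 further: 0% = DMSO wells and 100% = LY294002 at 200 µM; higher means less KLF5 promoter-driven luciferase light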
aSyn 5UTR inh – MLPCN primary screen, SNCA 5' untranslated region. 300,000 tested, 0.82% active. inhibition, % (tested at 7.5 µM). alpha-synuclein 5'UTR reporter, inhibitor activity; in the data active means inhibition above about 60%; inconclusive means no clear call, values can overlap the other calls;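 further: H4 neuroglioblastoma cells stably carrying SNCA 5'UTR luciferase fusion; 0% = DMSO wells and 100% = positive control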
APP transl inh – inhibitors of APP translation via 5'UTR reporter, primary screen, APP 5'UTR luciferase, SH-SY5Y cells; SH-SY5Y APP 5'UTR-luciferase reporter, luminescence; inhibition, % at 2 µM; 190,000 tested, 0.82% active; AID 1285, 2008;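 active means inhibition above a set limit, derived from the sample mean plus 3 SD, cut at about 45% in these data; inconclusive means one replicate passes the limit while the other fails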
IEC-6 tox – cytotoxicity in IEC-6 intestinal epithelial cells, primary screen, cytotoxicity control for KLF5 inhibitor project, cell-based, luminescence | IEC-6 cytotoxicity, luminescence viability | inhibition, % at 5 µM | 290,000 tested, 0.78% active | AID 1825, 2009; in the data active means inhibition above about 22%;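 further: 0% = plate median of test compound wells and 100% = cytotoxic reference compound wells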
BaF3 tox – parental Ba/F3 cell viability inhibition, counter-screen for JAK2V617F inhibitor project, murine pro-B, CellTiter-Glo luminescence | CellTiter-Glo ATP luminescence | inhibition, % at 5.6 µM | 220,000 tested, 1.1% active;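 active means inhibition above a per-campaign cutoff, the mean inhibition of all tested compounds plus 3 SD, cut at about 27% in these data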;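 further: 0% = DMSO wells and 100% = JAK Inhibitor I control wells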
Ba/F3 V617F tox – reduced viability of JAK2V617F-dependent Ba/F3 cells, primary screen, JAK2V617F inhibitor project, cell-based, Ba/F3 EpoR-JAK2V617F, luminescence; ATP luminescence; inhibition, % at 5.6 µM; 220,000 tested, 1.1% active;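 active means inhibition above the campaign mean plus 3 SD over all tested compounds, cut at about 24% in these data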;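 further: cytokine-independent growth of Ba/F3 cells driven by EpoR plus mutant JAK2; 0% = DMSO-treated cells and 100% = JAK inhibitor I control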
Numbers without * were called inactive; u = inconclusive; x = not tested or not shown. A selection: hits, their analogues and other compounds. The true share with any hit is near 2.2%.

SMILES | KLF5 inh | aSyn 5UTR inh | APP transl inh | IEC-6 tox | BaF3 tox | Ba/F3 V617F tox
CCCCOC(=O)C1=C(C)NC(=O)NC1c1ccccc1 (stereo not drawn) | -16 | 0 | x | 1 | x | x
O=C(C1CCCO1)N1CCN(C(=S)Nc2ccccc2)CC1 (stereo not drawn) | -8 | 29 | 8 | 8 | 1 | -6
O=C(CCn1nc(-c2ccccc2)c2ccccc2c1=O)NN1CCOCC1 | 18 | -5 | 8 | -7 | 0 | -2
COc1ccc2c(c1OC)C(=O)OC2Nc1nc(-c2ccc([N+](=O)[O-])cc2)cs1 (stereo not drawn) | -31 | -56 | x | -4 | -3 | -1
O=C(COC(=O)C1CCN(S(=O)(=O)c2cccc3cccnc23)CC1)c1ccccc1 | -18 | 22 | 3 | -3 | 63* | 29*
CCCc1c(C)nn(C(=O)/C(C#N)=N/Nc2ccccc2[N+](=O)[O-])c1C | -24 | -34 | -64 | -1 | 4 | -2
COc1ccc(Nc2oc(COc3ccc(OC)cc3)nc2C#N)cc1 | 4 | 78* | 4 | 1 | -2 | -3
CSc1ncc(C(=O)Nc2cccc(C)c2C)c(C)n1 | -42 | -8 | x | -2 | x | x
Clc1ccc(-c2c[n+](Cc3ccc(Cl)cc3Cl)c3n2CCCCC3)cc1 | 0 | 8 | x | 6 | 73* | 73*
COc1ccc(S(=O)(=O)N2CCN(c3nc(C)cc(C)n3)CC2)cc1 | -17 | 3 | x | -2 | x | x
CN1CCN(S(=O)(=O)c2ccc(N3CCN(S(=O)(=O)/C=C/c4ccccc4)CC3)nc2)CC1 | 3 | 0 | 11 | -1 | 47* | 1
CC(=O)c1cccc(S(=O)(=O)NCCC(=O)O)c1 | 0 | -5 | -8 | 1 | 34* | -4
COc1ccccc1-n1cnc2cc(NCc3ccccc3O)ccc21 | -18 | -26 | x | 1 | 2 | 2
CCOP(=O)(NC(c1ccccc1)c1nc2ccccc2[nH]c1=O)OCC (stereo not drawn) | -22 | -4 | x | 0 | x | x
O=C(Oc1c(Br)cc([N+](=O)[O-])cc1Br)c1cccnc1 | -6 | 24 | 0 | 2 | -2 | -2
COc1ccc(N=C2S/C(=C\c3ccc(Cl)c([N+](=O)[O-])c3)C(=O)N2CCN(C)C)cc1 | -39 | 81* | x | 18 | x | x
CN(C)CCCN(Cc1cc2cc3c(cc2[nH]c1=O)OCO3)C(=S)Nc1cccc(Cl)c1 | -24 | -45 | 3 | 0 | 46* | 36*
C=C(C)COc1ccc(-c2n[nH]c(C)c2-c2ccc(Br)cc2)c(O)c1 | 6 | 19 | 67* | 0 | 2 | -2
CC(=O)N(C)c1ccc(OCC(O)Cn2c(C)nc3ccccc32)cc1 (stereo not drawn) | -47 | 1 | 4 | 4 | 42* | 29*
NC(=O)c1ccc(NC(=O)Cc2csc(-c3ccccc3)n2)cc1 | -28 | -39 | 16 | 3 | 9 | 7
COCCCC1CCN(C(=O)c2cc(COc3cc(C)ccc3C)on2)CC1 | -82 | -180 | x | 4 | x | x
CCN1CCN(C(=O)Nc2cccc3ccccc23)CC1 | -20 | -31 | 57* | 2 | 3 | 0
O=c1[nH]ccc2c(O)cccc12 | x | -14 | x | x | x | x
CCC(C)NC(=O)c1cn(CC)c2cc(N3CCN(C(=O)c4ccco4)CC3)c(F)cc2c1=O (stereo not drawn) | -31 | 7 | x | 6 | x | x
Cc1cccnc1NC(=S)NC(=O)c1oc2ccccc2c1C | -144 | -226 | x | -7 | x | x
SMILES | KLF5 inh | aSyn 5UTR inh | APP transl inh | IEC-6 tox | BaF3 tox | Ba/F3 V617F tox
Cc1onc(-c2c(F)cccc2Cl)c1C(=O)NCc1ccc2c(c1)OCO2 | 1 | 9 | x | 1 | x | x
Cc1ccc(O)c(/C=N/NC(=O)C2=NNC(c3ccccc3)(c3ccccc3)C2)c1 | 8 | x | 78* | -3 | 4 | -4
CCOC(=O)C(C)/C(C)=N/NC(=O)CCC(=O)Nc1cc(C)ccc1C (stereo not drawn) | 2 | -16 | -3 | -1 | 13 | 3
COc1ccc(C(=O)Nc2ccccc2C(=O)Nc2cc(C)ccn2)cc1 | -89 | -107 | x | 11 | x | x
CCOc1ccc(NS(=O)(=O)c2ccc(-c3cnc(C4CC4)o3)cc2)cc1 | -9 | -3 | x | 18 | x | x
Cc1ccccc1-n1ncc2c1CC(C)(C)CC2NC(=O)CCN1Cc2ccccc2C1=O (stereo not drawn) | -16 | -6 | x | 9 | x | x

Assay outcomes (PubChem)
